Hit rate of the full screen: of about 39,000 compounds, about 1,500 (3.8%) were called active. Only a selection was taken, and actives are over-represented in it overall.

Drawing on the antibiotic and cytotoxicity screens of Wong et al. (2023), this text covers cytotoxicity call for 37 compounds.

The test system of this experiment is HSkMC (human skeletal muscle cells). The experiment can be described thus: cytotoxicity call (relative viability < 0.9). The note with it: 10 µM.
Turning to `C[C@@H]1CN([C@H](C)CO)C(=O)c2cc(NC(=O)Nc3ccccc3)ccc2O[C@@H](C)CCCCO[C@H]1CN(C)Cc1ccc(C(F)(F)F)cc1`, the cytotoxicity call was “active”.

On to `COc1ccc(NC(=O)Nc2ccc3c(c2)CC(=O)N([C@@H](C)CO)C[C@@H](C)[C@H](CN(C)Cc2ccc(-c4ccccc4)cc2)O3)cc1`, for which the cytotoxicity call is “inactive”.

With `c1ccc(CCN2CCNCC2)nc1`, the cytotoxicity call is “inactive”.

Turning to `CC(=O)OC1C(=O)C2(C)C(O)CC3OCC3(OC(C)=O)C2C(OC(=O)c2ccccc2)C2(O)CC(OC(=O)C(O)C(NC(=O)c3ccccc3)c3ccccc3)C(C)=C1C2(C)C` (configuration not stated), the cytotoxicity call is “inactive”.

As for `C[C@@H]1CCCCO[C@H](CN(C)Cc2ccc3c(c2)OCO3)[C@H](C)CN([C@@H](C)CO)C(=O)c2cc(NC(=O)Nc3ccc(C(F)(F)F)cc3)ccc2O1`, the cytotoxicity call was “active”.

`COc1ccc2cc(S(=O)(=O)N[C@H](CC(=O)N[C@H](Cc3ccc(CN4[C@H](C)CCC[C@@H]4C)cc3)C(=O)N(C)C(C)C)c3ccc4c(c3)OCO4)ccc2c1`: the cytotoxicity call was “inactive”.

For the compound `COc1ccc([Si](C)(C)[C@H]2[C@H](CC(=O)N3Cc4ccccc4C[C@H]3CO)O[C@@]3(C(=O)N(Cc4cccc(N5CCC5=O)c4)c4ccccc43)[C@@H]2C)cc1`, the cytotoxicity call was “inactive”.

For the compound `C[C@@H]1CN([C@H](C)CO)C(=O)Cc2cc(NC(=O)CCC(F)(F)F)ccc2O[C@H]1CN(C)Cc1ccc(Oc2ccccc2)cc1`, the cytotoxicity call is “inactive”.

Take `C[C@@H]1CN([C@@H](C)CO)C(=O)c2cc(NC(=O)Cc3cn(C)c4ccccc34)ccc2O[C@@H]1CN(C)Cc1ccc(Cl)c(Cl)c1`: the cytotoxicity call is “active”.

For the compound `C[C@@H]1CN([C@@H](C)CO)C(=O)c2cccc(NS(=O)(=O)c3cn(C)cn3)c2O[C@@H]1CN(C)S(=O)(=O)c1ccccc1`, the cytotoxicity call was “inactive”.

With `C[C@H](CO)N1C[C@H](C)[C@H](CN(C)Cc2ccc(C(F)(F)F)cc2)Oc2ccc(NC(=O)Nc3ccccc3)cc2C1=O`, the cytotoxicity call is “inactive”.

In the case of `C[C@H]1CN([C@@H](C)CO)C(=O)Cc2cc(NC(=O)Nc3ccc(F)cc3)ccc2O[C@@H]1CN(C)CC1CCCCC1`, the cytotoxicity call was “inactive”.

In the case of `Cn1cnc(CCNC(=O)C[C@H]2CC[C@@H]3[C@H](COC[C@H](O)CN3C(=O)Nc3ccc(C(F)(F)F)cc3)O2)c1`, the cytotoxicity call is “inactive”.

Regarding `C[C@@H]1CN([C@@H](C)CO)C(=O)c2cc(NC(=O)c3ccncc3)ccc2O[C@H]1CN(C)Cc1ccc(-c2ccccc2)cc1`, the cytotoxicity call was “inactive”.

Consider `C[C@@H]1CCCCO[C@@H](CN(C)Cc2ccc(Cl)c(Cl)c2)[C@@H](C)CN([C@H](C)CO)C(=O)c2cc(NS(=O)(=O)c3ccc(Cl)cc3)ccc2O1`, for which the cytotoxicity call was “inactive”.

With `COc1ccc(NC(=O)N(C)C[C@H]2Oc3ccc(NS(=O)(=O)c4c(C)noc4C)cc3C(=O)N([C@H](C)CO)C[C@H]2C)cc1`, the cytotoxicity call was “inactive”.

For `COc1ccc(NC(=O)N(C)C[C@@H]2Oc3c(NC(=O)c4cc(C)nn4C)cccc3C(=O)N([C@H](C)CO)C[C@H]2C)cc1`, the cytotoxicity call is “inactive”.

Consider `C1CCC(C(CC2CCCCN2)C2CCCCC2)CC1.O=C(O)C=CC(=O)O` (configuration not stated), for which the cytotoxicity call is “active”.

With `Cc1ccc(-c2ccc3c(c2)O[C@@H](CN(C)C(=O)NC(C)C)[C@H](C)CN([C@H](C)CO)S3(=O)=O)cc1`, the cytotoxicity call is “inactive”.

Regarding `C[C@@H]1CN([C@@H](C)CO)C(=O)c2cc(NS(C)(=O)=O)ccc2O[C@@H]1CN(C)Cc1ccc(C(=O)Nc2ccccc2N)cc1`, the cytotoxicity call is “inactive”.

Regarding `C[C@@H]1CN([C@H](C)CO)S(=O)(=O)c2ccc(C#CC3CC3)cc2O[C@@H]1CN(C)Cc1ccc(F)cc1`, the cytotoxicity call is “inactive”.

For `C[C@@H]1CN([C@@H](C)CO)C(=O)c2cc(NC(=O)Nc3cccc4ccccc34)ccc2O[C@@H](C)CCCCO[C@H]1CN(C)Cc1ccc2c(c1)OCO2`, the cytotoxicity call is “active”.

For `O=C(NC1CC1)[C@@H]1c2ccccc2C(=O)N(Cc2cc(C(F)(F)F)cc(C(F)(F)F)c2)[C@H]1c1ccc(CO)cc1`, the cytotoxicity call is “inactive”.

With `C[C@@H]1CCCCO[C@H](CN(C)C(=O)Nc2cccc3ccccc23)[C@H](C)CN([C@H](C)CO)C(=O)c2cc(NS(=O)(=O)c3cccs3)ccc2O1`, the cytotoxicity call was “active”.

As to `NCCNc1cccc2ccccc12`, the cytotoxicity call is “inactive”.

For the compound `O=C(Nc1ccc([N+](=O)[O-])cc1Cl)c1cc(Cl)ccc1O`, the cytotoxicity call is “active”.

Turning to `C[C@H](CO)N1C[C@H](C)[C@H](CN(C)Cc2ccc(C(=O)O)cc2)Oc2ccc(NC(=O)CCN3CCOCC3)cc2C1=O`, the cytotoxicity call was “inactive”.

Turning to `C[C@@H]1CN([C@H](C)CO)C(=O)c2cc(NS(C)(=O)=O)ccc2O[C@@H]1CN(C)C(=O)NC1CCCCC1`, the cytotoxicity call is “inactive”.

In the case of `C[C@H]1CCCCO[C@H](CN(C)S(=O)(=O)c2ccc(Cl)cc2)[C@@H](C)CN([C@@H](C)CO)C(=O)c2cc(NS(=O)(=O)c3ccc(Cl)cc3)ccc2O1`, the cytotoxicity call was “inactive”.

Take `Cc1ccc(-c2ccc3c(c2)O[C@@H](CN(C)C(=O)Nc2ccc(C(F)(F)F)cc2)[C@@H](C)CN([C@@H](C)CO)S3(=O)=O)cc1`: the cytotoxicity call is “inactive”.

Turning to `COc1ccc2c3c([nH]c2c1)[C@H](CO)N(C[C@]13CCN(CC1)C(=O)Nc1ccccc1)C(=O)Nc1ccc(cc1)F`, the cytotoxicity call is “inactive”.

`C[C@@H]1CCCCO[C@H](CN(C)Cc2ccc3c(c2)OCO3)[C@@H](C)CN([C@H](C)CO)C(=O)c2cc(NC(=O)Nc3ccc(C(F)(F)F)cc3)ccc2O1`: the cytotoxicity call is “active”.

On to `COc1cccc(S(=O)(=O)N(C)C[C@H]2Oc3ncc(C#CC(C)C)cc3C(=O)N([C@H](C)CO)C[C@H]2C)c1`, for which the cytotoxicity call was “inactive”.

On to `COC(=O)CCc1ccc(OC)cc1O`, for which the cytotoxicity call was “inactive”.

Turning to `COc1ccccc1S(=O)(=O)N(C)C[C@@H]1OCc2cn(nn2)CCCC(=O)N([C@@H](C)CO)C[C@@H]1C`, the cytotoxicity call was “inactive”.

For the compound `C[C@@H]1CN([C@H](C)CO)C(=O)Cc2cc(NC(=O)Nc3ccc(F)cc3)ccc2O[C@@H]1CN(C)Cc1ccc(Cl)c(Cl)c1`, the cytotoxicity call was “active”.

On to `CCCCCCCCCCCCCCCCCCCC(=O)N[C@H]1CC[C@@]2(C)[C@@H](C1)C[C@@H](O)[C@@H]1[C@@H]2C[C@H](O)[C@]2(C)[C@@H]([C@H](C)CCC(=O)O)CC[C@@H]12`, for which the cytotoxicity call is “active”.
